In PubChem BioAssay (Tox21):
Inconclusive results are not listed. Where a call stands in place of a potency, no number is given. The source holds several records for some structures; these can differ, active in one and inactive in another. The source made the active and inactive calls. Unless noted, calls come from the whole dose curve.

Assays:
[1] = Nuclear factor erythroid 2-related factor 2/antioxidant responsive element (Nrf2/ARE) small molecule agonists: qHTS cell viability counter screen in human keratinocytes (AID 1919968; active = well fitted curve in the direction sought with a large enough effect in the repeat runs; an effect the other way counts as inactive or inconclusive; note: nearly all actives have a fitted effect of over 55% in size)
Method in brief: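 KeratinoSens HaCaT cells, 1,500/well, preincubated 5 h, then exposed to compounds in DMSO for 23 h at 37 C/5% CO2. Viability read as CellTiter-Fluor fluorescence after 1 h, in the same wells as the ARE-luciferase read.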

[2] = target: Gonadotropin-releasing hormone receptor (Homo sapiens) (UniProt P30968); experiment: Human gonadotropin-releasing hormone receptor (GnRHR) small molecule agonists, calcium flux assay in GnRHR-HEK293 cells (AID 1920063); note: nearly all actives have a fitted effect of over 35% in size
Gonadotropin-releasing hormone receptor (Homo sapiens), sequence (P30968 whole entry, looked up): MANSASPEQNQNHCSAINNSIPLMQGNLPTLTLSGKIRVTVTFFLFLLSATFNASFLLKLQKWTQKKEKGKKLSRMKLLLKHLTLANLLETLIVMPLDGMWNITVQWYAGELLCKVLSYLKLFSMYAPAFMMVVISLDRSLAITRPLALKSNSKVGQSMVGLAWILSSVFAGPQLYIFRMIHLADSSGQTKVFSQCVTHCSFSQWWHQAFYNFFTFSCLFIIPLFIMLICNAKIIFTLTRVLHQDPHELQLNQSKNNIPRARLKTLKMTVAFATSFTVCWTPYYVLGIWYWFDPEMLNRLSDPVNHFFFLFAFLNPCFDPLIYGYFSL
Method in brief: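 HEK293 cells stably expressing human GnRHR were dye-loaded for 1 h at 37 C. Compound was added in agonist mode and fluorescence (Ex/Em 480/540) recorded kinetically for 3 min. Fifteen concentrations, triplicates.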

[3] = target: KiSS-1 receptor (Homo sapiens) (UniProt Q969F8); experiment: Human kisspeptin (KISS1R) small molecule agonists, calcium flux assay in KISS1R-HEK293 cells (AID 1920064; active = well fitted curve in the direction sought with a large enough effect in the repeat runs; an effect the other way counts as inactive or inconclusive)
KiSS-1 receptor (Homo sapiens), sequence (Q969F8 whole entry, looked up): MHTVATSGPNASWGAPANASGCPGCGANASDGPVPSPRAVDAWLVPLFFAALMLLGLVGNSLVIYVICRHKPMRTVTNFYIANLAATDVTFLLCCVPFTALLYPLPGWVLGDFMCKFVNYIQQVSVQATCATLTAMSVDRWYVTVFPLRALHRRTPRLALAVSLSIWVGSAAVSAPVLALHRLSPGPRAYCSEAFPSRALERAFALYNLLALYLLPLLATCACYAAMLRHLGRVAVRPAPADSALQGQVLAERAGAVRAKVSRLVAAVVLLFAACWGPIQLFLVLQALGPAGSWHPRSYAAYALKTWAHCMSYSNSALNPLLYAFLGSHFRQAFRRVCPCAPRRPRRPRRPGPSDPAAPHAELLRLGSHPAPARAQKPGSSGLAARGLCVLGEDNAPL
Method in brief: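 HEK293 cells stably expressing human KISS1R were loaded with calcium dye for 1 h at 37 C, then given compound; fluorescence (Ex/Em 480/540) was read kinetically for 3 min. Fifteen concentrations, triplicate.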

[4] = G protein-coupled receptor (GPCR) small molecule agonists, calcium flux assay: HEK293 wild type cell line counter screen (AID 1920065)
Method in brief: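 Wild-type HEK293 cells plated 18 h, loaded with calcium dye 1 h at 37 C, then compounds added in agonist mode (ATP as positive control). Kinetic fluorescence Ex/Em 480/540 recorded 3 min at 1 sec intervals; 15 concentrations, triplicate.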

[5] = p53 small molecule agonists, cell-based qHTS assay with human liver microsomes (AID 1963577)
Method in brief: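 p53RE-bla cells, 4,000/well, compound added after 5 h, with human liver microsomes 0.5 mg/mL and NADPH 0.5 mg/mL final; 16 h at 37 C, then LiveBLAzer 2 h RT, fluorescence.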

[6] = p53 small molecule agonists, cell-based qHTS assay with rat liver microsomes (AID 1963578)
Method in brief: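 p53RE-bla cells, 4,000/well, pre-incubated 5 h, then given compounds plus rat liver microsomes (0.5 mg/mL final) and NADPH (0.5 mg/mL final). Incubation 16 h at 37 C; beta-lactamase reporter read by LiveBLAzer fluorescence after 2 h at room temperature.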

[7] = p53 small molecule agonists, cell-based qHTS assay with human liver microsomes: qHTS cell viability counter screen (AID 1963579); note: nearly all actives have a fitted effect of over 45% in size; note: potency is the fitted concentration of half-maximal effect
Method in brief: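 p53RE-bla cells, 4,000/well, dosed 5 hours after plating, with human liver microsomes (0.5 mg/mL final) plus NADPH (0.5 mg/mL final), 16 hours at 37 C. Viability read as CellTiter-Glo luminescence after 30 min at room temperature.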

[8] = p53 small molecule agonists, cell-based qHTS assay with rat liver microsomes: qHTS cell viability counter screen (AID 1963580); note: nearly all actives have a fitted effect of over 45% in size
Method in brief: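 In HCT-116 cells carrying a p53 response element-bla reporter, compounds were metabolically activated in situ by rat liver microsomes with NADPH over 16 h. Cell ATP content then served as the cytotoxicity measure.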

[9] = p53 small molecule agonists, cell-based qHTS assay: qHTS cell viability counter screen (AID 1963581); note: nearly all actives have a fitted effect of over 45% in size
Method in brief: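 p53RE-bla HCT-116 cells, compounds added 5 h after plating and incubated 16 h at 37 C. Cytotoxicity measured in the same wells as intracellular ATP by CellTiter-Glo luminescence after 30 min at room temperature.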

[10] = p53 small molecule agonists, cell-based qHTS assay (AID 1963582; active = well fitted activation curve with a large enough effect in the signal ratio in the repeat runs, not every such curve was filed as active; the % refers to the signal ratio)
Method in brief: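 p53RE-bla reporter cells, compounds added in DMSO after 5 h plating, incubated 16 h at 37 C. Beta-lactamase read via 2 h room-temperature LiveBLAzer B/G FRET substrate, fluorescence intensity.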

[11] = cAMP Responsive Elements (CRE) small molecule agonists, cell-based qHTS assay (AID 1963590)
Method in brief: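 CRE-bla HEK 293T cells, 2,000/well in DMEM with 10% dialyzed FBS and 25 mM HEPES, pre-incubated 18 h at 37 C, then exposed to compound 3 h at 37 C. Beta-lactamase reporter read with LiveBLAzer B/G FRET substrate after 2 h at room temperature.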

[12] = cAMP Responsive Elements (CRE) small molecule antagonists, cell-based qHTS assay (AID 1963591; active = well fitted inhibition curve with a large enough effect in the signal ratio in the repeat runs, not every such curve was filed as active; the % refers to the signal ratio)
Method in brief: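 CRE-bla HEK293T cells plated 18 h, then given compound plus NKH477 at 0.25 uM final for 3 h at 37C. Beta-lactamase reporter read with LiveBLAzer B/G FRET substrate after 2 h at room temperature.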

[13] = target: Beta-2 adrenergic receptor (Homo sapiens) (UniProt P07550); experiment: Adrenergic beta2 receptor (ADRB2) small molecule antagonists, cell-based qHTS assay (AID 1963592); note: nearly all actives have a fitted effect of over 50% in size; note: potency is the fitted concentration of half-maximal effect
Beta-2 adrenergic receptor (Homo sapiens), sequence (P07550 whole entry, looked up): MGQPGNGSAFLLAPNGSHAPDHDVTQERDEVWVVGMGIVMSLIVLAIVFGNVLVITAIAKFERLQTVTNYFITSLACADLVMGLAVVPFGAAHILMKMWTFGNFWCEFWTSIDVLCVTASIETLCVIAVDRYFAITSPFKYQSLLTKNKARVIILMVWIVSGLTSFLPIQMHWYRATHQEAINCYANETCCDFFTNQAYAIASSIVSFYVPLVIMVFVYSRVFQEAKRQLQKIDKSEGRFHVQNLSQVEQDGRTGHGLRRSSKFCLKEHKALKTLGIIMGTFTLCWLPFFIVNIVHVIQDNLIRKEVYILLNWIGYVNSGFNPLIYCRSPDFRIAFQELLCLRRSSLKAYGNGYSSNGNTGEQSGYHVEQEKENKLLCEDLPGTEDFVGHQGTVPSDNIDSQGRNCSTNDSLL
Method in brief: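 Cells (CHO, stable ADRB2 overexpression) incubated 18-20hr at 37C; compounds added from DMSO; agonist mix (1nM isoproterenol, 100uM IBMX, 25uM Ro-20-1724) added; 0.5hr RT; d2-cAMP and anti-cAMP-cryptate added; 1hr RT; 665/615 nm read.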

[14] = target: Beta-2 adrenergic receptor (Homo sapiens) (UniProt P07550); experiment: Adrenergic beta2 receptor (ADRB2) small molecule agonists, cell-based qHTS assay (AID 1963593);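 note: CHO cells stably overexpressing human ADRB2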
Method in brief: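 CHO cells stably over-expressing ADRB2 were plated overnight at 37C, then dosed with compounds plus a stimulation mix containing 100uM IBMX and 25uM Ro-20-1724 for 0.5hr at room temperature. cAMP was measured by HTRF competition, 1hr.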

[15] = target: D(2) dopamine receptor (Homo sapiens) (UniProt P14416); experiment: Dopamine D2 receptor (DRD2) small molecule agonists, cell-based qHTS assay (AID 1963594); note: nearly all actives have a fitted effect of over 35% in size
D(2) dopamine receptor (Homo sapiens), sequence (P14416 whole entry, looked up): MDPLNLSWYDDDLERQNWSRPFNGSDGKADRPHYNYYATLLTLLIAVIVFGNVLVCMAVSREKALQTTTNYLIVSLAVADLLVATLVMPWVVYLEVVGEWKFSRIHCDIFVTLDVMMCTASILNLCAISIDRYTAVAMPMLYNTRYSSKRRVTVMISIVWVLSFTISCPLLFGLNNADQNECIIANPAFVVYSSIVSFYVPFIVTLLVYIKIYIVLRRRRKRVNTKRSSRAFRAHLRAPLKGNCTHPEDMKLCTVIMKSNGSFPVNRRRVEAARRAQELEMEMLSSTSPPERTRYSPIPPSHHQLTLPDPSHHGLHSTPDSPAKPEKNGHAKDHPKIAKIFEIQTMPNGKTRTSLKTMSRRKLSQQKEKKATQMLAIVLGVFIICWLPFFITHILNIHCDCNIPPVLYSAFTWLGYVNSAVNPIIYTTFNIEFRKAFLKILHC
Method in brief: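 HEK293 cells stably expressing DRD2 were cultured 24 h at 37 C, then given Ro20-1724 (0.1 mM final) and compounds for 10 min at room temperature. NKH477 (200nM) was then added for 30 min. cAMP was read by HTRF.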

[16] = target: D(2) dopamine receptor (Homo sapiens) (UniProt P14416); experiment: Dopamine D2 receptor (DRD2) small molecule antagonists, cell-based qHTS assay (AID 1963595; active = well fitted inhibition curve with a large enough effect in the signal ratio in the repeat runs, with a control signal flat; the % refers to the signal ratio)
Method in brief: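 HTRF cAMP read-out at 665 and 620 nm emission (340 nm excitation). Antagonist mode: compounds were tested against 12 nM quinpirole in DRD2-HEK293 cells, with 200 nM NKH477 raising cAMP and 0.1 mM Ro20-1724 blocking its breakdown.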

[17] = target: 5-hydroxytryptamine receptor 2A (Homo sapiens) (UniProt P28223); experiment: 5-hydroxytryptamine receptor 2A (HTR2A) small molecule antagonists, cell-based qHTS assay (AID 1963586); note: nearly all actives have a fitted effect of over 45% in size
5-hydroxytryptamine receptor 2A (Homo sapiens), sequence (P28223 whole entry, looked up): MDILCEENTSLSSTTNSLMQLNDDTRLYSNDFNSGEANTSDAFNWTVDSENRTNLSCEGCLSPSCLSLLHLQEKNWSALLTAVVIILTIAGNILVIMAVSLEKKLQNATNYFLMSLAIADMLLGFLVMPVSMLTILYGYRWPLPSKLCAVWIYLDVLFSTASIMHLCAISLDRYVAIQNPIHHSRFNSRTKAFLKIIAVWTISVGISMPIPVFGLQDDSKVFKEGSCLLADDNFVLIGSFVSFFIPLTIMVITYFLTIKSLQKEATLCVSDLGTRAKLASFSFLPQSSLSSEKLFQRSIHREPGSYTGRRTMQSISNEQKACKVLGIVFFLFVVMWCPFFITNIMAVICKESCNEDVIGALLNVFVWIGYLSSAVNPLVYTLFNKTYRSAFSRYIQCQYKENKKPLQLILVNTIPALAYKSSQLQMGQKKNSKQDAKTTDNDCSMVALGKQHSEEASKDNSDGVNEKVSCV
Method in brief: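 Antagonist-mode intracellular calcium assay: DOI (4 nM) added after 5 min compound pre-incubation at room temperature to dye-loaded HTR2A-CHO cells. Fluorescence followed for 3 min, sampled every second.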

[18] = target: 5-hydroxytryptamine receptor 2A (Homo sapiens) (UniProt P28223); experiment: 5-hydroxytryptamine receptor 2A (HTR2A) small molecule agonists, cell-based qHTS assay (AID 1963587); note: nearly all actives have a fitted effect of over 30% in size
Method in brief: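 HTR2A-CHO cells, plated 18 h at 37 C/5% CO2, dye-loaded 1 h at 37 C; compounds in DMSO added by pin tool (agonist mode). Intracellular calcium flux read as kinetic fluorescence on FDSS over 2 min at 1 s intervals.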

[19] = target: Muscarinic acetylcholine receptor M1 (Homo sapiens) (UniProt P11229); experiment: Cholinergic receptor muscarinic 1 (CHRM1) small molecule antagonists, cell-based qHTS assay (AID 1963588); note: nearly all actives have a fitted effect of over 40% in size
Muscarinic acetylcholine receptor M1 (Homo sapiens), sequence (P11229 whole entry, looked up): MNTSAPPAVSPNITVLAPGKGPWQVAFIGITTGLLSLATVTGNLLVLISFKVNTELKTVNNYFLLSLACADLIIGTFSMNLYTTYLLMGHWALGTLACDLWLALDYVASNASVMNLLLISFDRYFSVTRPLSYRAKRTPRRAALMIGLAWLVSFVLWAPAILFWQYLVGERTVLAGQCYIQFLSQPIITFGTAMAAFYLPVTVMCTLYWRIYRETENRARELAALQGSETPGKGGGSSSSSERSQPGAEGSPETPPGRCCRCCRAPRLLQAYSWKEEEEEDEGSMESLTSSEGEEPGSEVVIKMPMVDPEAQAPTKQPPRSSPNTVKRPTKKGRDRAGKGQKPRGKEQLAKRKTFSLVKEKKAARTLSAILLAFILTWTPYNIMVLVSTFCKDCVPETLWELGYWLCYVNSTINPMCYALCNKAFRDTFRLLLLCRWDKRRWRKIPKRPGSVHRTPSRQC
Method in brief: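 CHRM1-CHO calcium-flux assay, antagonist mode. Cells were seeded 18 h, dye-loaded 1 h at 37 C and given compound for 5 min at RT, then acetylcholine was added at 50nM. FDSS fluorescence was read 3 min; 15 concentrations, three runs.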

[20] = target: Muscarinic acetylcholine receptor M1 (Homo sapiens) (UniProt P11229); experiment: Cholinergic receptor muscarinic 1 (CHRM1) small molecule agonists, cell-based qHTS assay (AID 1963589); note: nearly all actives have a fitted effect of over 35% in size
Method in brief: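 CHO cells stably expressing human CHRM1 were loaded with calcium dye for 1 h at 37 C, then compound was added in agonist mode. Intracellular calcium fluorescence was followed kinetically at 1 s intervals. Fifteen concentrations were tested in three independent runs.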

Row | SMILES | Potency [1] | Potency [2] | Potency [3] | Potency [4] | Potency [5] | Potency [6] | Potency [7] | Potency [8] | Potency [9] | Potency [10] | Potency [11] | Potency [12] | Potency [13] | Potency [14] | Potency [15] | Potency [16] | Potency [17] | Potency [18] | Potency [19] | Potency [20]
1 | Nc1nc(N)nc(NC2CC2)n1 | inactive | inactive | inactive | inactive | inactive | inactive | inactive | inactive | inactive | inactive | inactive | inactive | inactive | inactive | inactive | inactive |  |  |  | 
2 | CC(=[OH+])/C=C(/C)[O-].CC(=[OH+])/C=C(\C)[O-].CC(=[OH+])/C=C(\C)[O-].[Al] | inactive | inactive | inactive | inactive | inactive | inactive | inactive | inactive | inactive | inactive | inactive |  |  |  | inactive | inactive | inactive | inactive | inactive | inactive
3 | C=CC(=O)OCC(CC)CCCC (stereo not drawn) | inactive | inactive | inactive | inactive | inactive | inactive | inactive | inactive | inactive | inactive |  | inactive | inactive | inactive | inactive |  | inactive | inactive | inactive | inactive
4 | C[C@]12CCC(=O)C[C@@H]1CC[C@@H]1[C@@H]2CC[C@]2(C)[C@@H](O)CC[C@@H]12 | inactive | inactive | inactive | inactive | inactive | inactive | 35.9 µM (active) and inactive | inactive | inactive | inactive |  |  | 9.7 µM (active) |  | inactive | inactive |  |  |  | 
5 | CCCCCCOC(=O)c1ccccc1C(=O)OCCCCCC | inactive | inactive | inactive | inactive | inactive | inactive | inactive | inactive | inactive | inactive | inactive | inactive | inactive |  | inactive | inactive | inactive |  | inactive | inactive
6 | C[C@]12CC[C@H]3[C@@H](CC=C4C[C@@H](O)CC[C@@]43C)[C@@H]1CC[C@@H]2O | inactive | inactive | inactive | inactive | inactive | inactive | inactive | inactive | inactive | inactive | inactive | inactive | inactive |  | inactive | inactive |  |  |  | 
7 | O=S(=O)(c1ccc(Cl)cc1)c1cc(Cl)c(Cl)cc1Cl | inactive | inactive | inactive | inactive | inactive | inactive | inactive | inactive | inactive |  | inactive |  | inactive |  | inactive | inactive | inactive | inactive |  | inactive
